Source: PubChem BioAssay (several laboratories)
Shown are actives, neighbours in structure and some others; about 0.67% of the full set was active somewhere.
Vc quorum ag: quorum light induction in luxS cqsA deficient V. cholerae | V. cholerae BH1578 lux reporter, luminescence, 6 h | activation, % at 18.7 µM | 350,000 tested, 0.16% active; in the data active = activation mostly above about 9.7%, no sharp cut-off
RN4220 kill: S. aureus RN4220 growth inhibition | 330,000 tested, 0.33% active | inhibition, % (no concentration beside the values) | OD600, 16 h | AID 1259311; in the data active = inhibition above about 85%;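 note: plate controls were untreated cells for no effect and reference antibiotic for full effect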
ugtP null kill: compounds lethal to S. aureus RN4220 ugtP deletion mutant. AID 1259309. 330,000 tested, 0.54% active. growth inhibition, % (test concentration not listed). OD600 growth, 16 h; in the data active = growth inhibition above about 68%;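 note: plate controls were untreated wells for no effect and antibiotic for full effect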
TcdB inh: blocks C. difficile toxin B glycohydrolase activity; TcdB glycohydrolase enzymatic assay, plate reader; P18177; 350,000 tested, 0.24% active; inhibition, % at 9.99 µM; in the data active = inhibition above about 10%
Starred values were filed as active, the others as inactive; i = inactive; x = no result given; + = active, no number.

SMILES | Vc quorum ag | RN4220 kill | ugtP null kill | TcdB inh
CN1CCN(S(=O)(=O)c2ccc(NC(=S)NC(=O)c3ccc(Cl)cc3)cc2)CC1 | i | 4 | 90* | x
O=C(NC1CCCCC1)c1sc(=S)n2c1[nH]c(=O)c1ccccc12 | i | 100* | 100* | x
Cc1cc(=O)[nH]c(NN=Cc2cccc([N+](=O)[O-])c2)n1 | x | 4 | 5 | x
CCC(=O)N1CC[C@@H]2[C@H]1c1cc(-c3ccccc3)ccc1N(C)[C@H]2CO | x | x | x | 12*
CCOC(=O)C(NC(=O)Nc1ccc(F)cc1F)(Oc1ccc(F)cc1)C(F)(F)F (stereo not given) | 0 | 85* | 71 | 2
Cc1cccc(C(=O)NNC2=C(C(=O)C(F)(F)F)CCC2)c1O | i | 99* | 98* | x
O=C(/C=C/c1cccs1)NC(=S)Nc1ccccc1 | 0 | 97 | + | 1
COc1ccc(CNC(=O)C2CC(c3ccc(OC)cc3)=NO2)cc1 (stereo not given) | i | 1 | 4 | x
Cc1onc(-c2c(F)cccc2Cl)c1C(=O)Nc1nccs1 | i | 3 | -1 | 1
COc1cccc(C(=O)OCC(=O)Nc2cc(C)on2)c1OC | i | 1 | -2 | 10*
CN1CC=C(/C=C/c2ccc(-c3ccccc3)cc2)CC1 | x | 21 | 93* | x
Cc1ccc(C)c(CN2C(=O)COc3ccc(C(=O)c4ccccc4C(=O)O)cc32)c1 | i | 9 | 1 | 14*
Cc1ccc(C(=O)Nc2ncc([N+](=O)[O-])s2)cc1 | 3 | 93* | 92* | 21*
Cn1c(-c2ccc(F)c(F)c2)cc2onc(-c3ccccc3)c2c1=O | -1 | 8 | 5 | 10*
Cc1cc(C(=O)CCl)c(C)n1CCc1ccc(Cl)cc1 | i | 93* | 97* | 1
CCc1ccc(/C=C/C(=O)c2cc(Br)ccc(=O)c2O)cc1 | x | 100* | 95* | x
COc1ccc(C2=NOC(CNC(N)=S)C2)cc1 (stereo not given) | -2 | 73 | 83* | 1
CC1Oc2cc3c(-c4c(O)cc(O)c5c(O)c6c(cc45)OC(C)C(C)C6=O)c(O)cc(O)c3c(O)c2C(=O)C1C (stereo not given) | 0 | 98* | 98* | x
O=C1CCCC2=C1Sc1ccccc1N2 | -1 | x | x | 10*
Cc1ccc(S(=O)(=O)N(C)S(=O)(=O)c2ccc(C)cc2)cc1 | 0 | 3 | 8 | 0
CC(C)(C)c1cc(NCc2ccccn2)n2ncc(-c3ccc(Cl)cc3)c2n1 | -1 | -14 | -1 | -8
O=C(Nc1nnc(C2CC2)s1)c1cc([N+](=O)[O-])ccc1N1CCCCC1 | -1 | 89* | 77 | x
CNC(=O)c1cc2cc(OC)ccc2n1CCN(C)C | -1 | 1 | 4 | x
Cc1ccc(-c2cc3ccccc3nc2N2CCCC2)cc1 | i | -3 | 89* | x
CCOC(=O)/C=C(\C)Sc1cc(=O)oc2ccccc12 | 0 | 9 | 6 | x
SMILES | Vc quorum ag | RN4220 kill | ugtP null kill | TcdB inh
Cn1cccc1CC(=O)NN=Cc1ccc(Cl)cc1 | x | 3 | 1 | x
CCn1c(=O)n(C)c2c(=O)n(C)c(=O)n(C)c21 | -6 | 2 | 9 | 0
Cc1onc(-c2c(Cl)cccc2Cl)c1COC(=O)c1ccc([N+](=O)[O-])cc1 | i | 3 | 8 | 0
O=C(C1CC=CC2CCN(C3CC3)C(=O)C21)N1CCN(c2ccccc2)CC1 (stereo not given) | x | 2 | -9 | x
Cc1ccc(S(=O)(=O)N2CCCC2C(=O)Nc2ccc(O)cc2)cc1 (stereo not given) | -1 | 4 | 5 | 10*
CCN1C(=O)NC(=Cc2ccc(Sc3ccc(C)cc3)o2)C1=O | x | 2 | -11 | x
O=C(Nc1ccccc1)Nc1cc(OCC(F)(F)F)cc(OCC(F)(F)F)c1 | 0 | 90* | 94* | 2
Fc1ccccc1-c1nc(NCC2CC2)nc2ccsc12 | -5 | x | x | 2
O=C(NC(=S)Nc1ccc(S(=O)(=O)Nc2nccs2)cc1)c1ccc(F)c(F)c1 | 0 | 14 | 97* | x
CO[C@@H]1CN(C)C(=O)c2cc(NC(=O)NC(C)C)ccc2OC[C@@H](C)N(S(C)(=O)=O)C[C@H]1C | x | x | x | 16*
COC(=O)C1=C(c2cccc(OC)c2OC)CC2CCC1N2C (stereo not given) | x | 1 | -1 | x
O=C(O)c1ccc(O)c(O)c1 | 0 | 7 | -7 | -21
C[C@]12C(=O)N(c3ccc(Br)cc3)C(=O)N1C1c3ccccc3OCC1C2c1ccccc1 (stereo not given in full) | x | -9 | 0 | x
CCCCCCCCCCCCCCCCn1cc[n+](C)c1 | i | 101* | 99* | 3
Oc1cc2c(cc1C(c1ccc(Cl)c(Cl)c1)N1CCCC1)OCO2 (stereo not given) | -1 | 41 | 87* | -5
CCCc1cc(Nc2ccccc2)n2ncnc2n1 | 1 | 3 | -3 | -3
CN(CC(=O)Nc1ccccc1Cl)C(=O)CSc1nc2ccccc2s1 | 0 | 1 | -1 | 1
Cn1cnnc1SCC(=O)c1cc2ccccc2o1 | -3 | 1 | 2 | 0
NC(=NO)c1cn(Cc2ccccc2Cl)c2ccccc12 | x | 8 | 2 | x
C#CCOCCOCCOCCNc1nc(N2CCN(C(=O)C(C)n3cc(CCC(=O)O)nn3)CC2)nc(N2CCN(C(=O)C(Cc3ccc(O)cc3)n3cc(CCO)nn3)CC2)n1 (stereo not given) | x | -1 | -7 | x
COc1ccccc1C1CC(=O)Oc2cc(C)c(Br)c(C)c21 (stereo not given) | -1 | -3 | 86* | 0
CC(=O)c1ccc(N2CCN(C(=O)c3ccc(-c4ccccc4)cc3)CC2)cc1 | i | 8 | 4 | 1
CN(C)c1nc(NCc2ccccc2)nc(Oc2ccc(=O)[nH]n2)n1 | 17* | 4 | -3 | x
Clc1ccc(-c2cc3ccccc3nc2N2CCOCC2)cc1 | -1 | 2 | 93* | 0
CCC(/C=C1\Sc2ccc(OC)cc2N1CCO)=C\c1sc2ccc(OC)cc2[n+]1CCO | 0 | 99* | 96* | 2
CCCOC(=O)c1ccc(Oc2c(-c3ccc(OC)cc3O)n[nH]c2C)cc1 | x | -12 | -11 | 0
COC(=O)C1=C(c2cccc(OC)c2OC)CC2CCC1N2C(=O)N1CCC(C)CC1 (stereo not given) | x | 2 | 4 | x
N#CCCN(C(=O)COC(=O)c1cc(=O)c2ccccc2o1)c1ccccc1 | -1 | 1 | 2 | 10*
Cc1nc(-c2cccc(NC(=O)C(C)Oc3ccccc3)c2)cs1 (stereo not given) | -1 | 99* | 100* | 1
